The nature of this test: EMT-state selective cytotoxicity in co-culture – imaging, PC-3E GFP, TEM4-18 mCherry, primary screen (AID 1345086).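 On all read-outs here: cells exposed to compound for 72 h before imaging.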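 On red/green cell ratio (normalised): normalised mesenchymal count divided by normalised epithelial count so high means epithelial killing.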 The settings on record: PC-3E GFP / TEM4-18 mCherry co-culture, imaging cell counts, at 1 µM; for red/green cell ratio (normalised): actives lie on both sides, counts scaled to control wells, 1 = unselective.
The mark [1] stands for this setting: measured here: epithelial PC-3E GFP cell survival.
Setting [2] is: measured here: mesenchymal TEM4-18 mCherry cell survival.

Activity calls are given as the source filed them.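 How the source made its calls: active means compounds killing one labelled cell type while sparing the other, by normalised counts and ratio limits, not self-fluorescent; inactive means the rest.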

In PubChem BioAssay one finds red/green cell ratio (normalised) and normalised cell number data, which are given here for 30 molecules.

For `C=C/C(C)=C\CC1[C@](C)(O)CC[C@H]2C(C)(C)CCC[C@]12C` (stereo not given in full), the red/green cell ratio (normalised) is 1.09 (inactive). Under setting [1], this molecule registered a normalised cell number of 1.11. Under setting [2], this molecule gave a normalised cell number of 1.2.
Regarding `NCC1O[C@@H](OC2C(N)C[C@@H](N)C(O)[C@H]2OC2OC(CO)C(OC3OC(CN)[C@@H](O)C(O)[C@H]3N)C2O)C(N)[C@@H](O)C1O` (stereo not given in full), the red/green cell ratio (normalised) was 1.11 (inactive). In addition, the normalised cell number under setting [1] is 0.9. Moreover, under setting [2], the normalised cell number is 0.99.
On to `CC(=O)O[C@@H]1C[C@@]2(C)C(CC[C@@H]2C(C)=O)C2CCC3=CC(=O)CC[C@]3(C)C21` (stereo not given in full), for which the red/green cell ratio (normalised) was 1.08 (inactive). This molecule returned a normalised cell number under setting [1] of 0.87. Besides, the normalised cell number under setting [2] was determined as 0.94.
The like results for `CC(C)=C1CC[C@]2(C)[C@@H](O)CC[C@H]3[C@](C)(Cc4c[nH]c5ccccc45)[C@@H](C)CC[C@]132` were, in that order, 0.86 (inactive), 1.09 and 0.94.
The like results for `CC(C)C1=CC2=CCC3[C@](C)(CCC[C@]3(C)C(=O)O)C2CC1` (stereo not given in full) were, in that order, 1.12 (inactive), 0.92 and 1.03.
In the case of `O=C(O)c1cn(C2CC2)c2cc(N3CCN(c4ncncn4)CC3)c(F)cc2c1=O`, the red/green cell ratio (normalised) is 1.22 (inactive). The molecule also returned a normalised cell number under setting [1] of 0.88. Further, the normalised cell number under setting [2] was determined as 1.08.
`C=C1C(=O)O[C@@H]2C(=O)O[C@@H](CCCCCCCC)[C@H]12`: the red/green cell ratio (normalised) was 0.86 (inactive). Moreover, the normalised cell number under setting [1] worked out at 1.04. This molecule also yielded a normalised cell number under setting [2] of 0.89.
Regarding `C[C@H]1[C@H](C)CC[C@]2(C(=O)O)CC[C@]3(C)C(=CCC4[C@@]5(C)C[C@@H](O)[C@H](O)[C@@](C)(CO)C5CC[C@]43C)[C@H]12` (stereo not given in full), the red/green cell ratio (normalised) was 1.16 (inactive). The molecule also returned a normalised cell number under setting [1] of 0.97. This molecule also registered a normalised cell number under setting [2] of 1.13.
Consider `CO[C@H]1C[C@H](O[C@H]2[C@H](C)[C@@H](O[C@@H]3O[C@H](C)C[C@H](N(C)C)[C@H]3O)[C@@H](C)C[C@]3(CO3)C(=O)[C@H](C)[C@@H](O)[C@@H](C)[C@@H](C)OC(=O)[C@@H]2C)O[C@@H](C)[C@@H]1O`, for which the red/green cell ratio (normalised) was 0.92 (inactive). Also, the normalised cell number under setting [1] is 1.06. Under setting [2], this molecule gave a normalised cell number of 0.97.
Turning to `CCC1=CC2CN(C1)Cc1c([nH]c3ccccc13)[C@@](C(=O)OC)(c1cc3c(cc1OC)N(C)[C@H]1[C@@](O)(C(=O)OC)[C@H](OC(C)=O)[C@]4(CC)C=CCN5CC[C@]31[C@@H]54)C2` (stereo not given in full), the red/green cell ratio (normalised) was 1.47 (inactive). The molecule further showed a normalised cell number under setting [1] of 0.13. Moreover, the normalised cell number under setting [2] stood at 0.2.
Consider `CCC1OC(=O)[C@H](C)C(=O)[C@H](C)[C@@H](OC2O[C@H](C)C[C@H](N(C)C)[C@H]2O)[C@](C)(OC)C[C@@H](C)C(=O)[C@H](C)[C@H]2N(CCCCn3cnc(-c4cccnc4)c3)C(=O)O[C@@]12C` (stereo not given in full), for which the red/green cell ratio (normalised) was 1.16 (inactive). Besides, the normalised cell number under setting [1] worked out at 1.06. The same molecule had a normalised cell number under setting [2] of 1.23.
The like results for `Cc1cccc(CN2CCN(C(c3ccccc3)c3ccc(Cl)c(C)c3)CC2)c1` (stereo not given) were, in that order, 0.79 (inactive), 1.23 and 0.97.
The like results for `O=C1N[C@@H]2[C@@H](Sc3ccccc3)OC(CO)C(O)[C@@H]2O1` (stereo not given in full) were, in that order, 0.97 (inactive), 1 and 0.97.
The like results for `COC(=O)[C@H](Cc1ccccc1)NC(=O)/C(=C1\OC(=O)C(c2ccccc2)=C1O)c1ccccc1` were, in that order, 0.97 (inactive), 0.92 and 0.9.
`C[C@H]1C[C@H](O)[C@H]2[C@@H](C=C[C@@](C)(O)[C@]2(C)C(=O)CCO)C1`: the red/green cell ratio (normalised) is 0.95 (inactive). In addition, under setting [1], the normalised cell number amounted to 0.32. The molecule further returned a normalised cell number under setting [2] of 0.3.
As for `CC1(C)C2CC(=O)[C@@]3(C)C4=CC(=O)O[C@@H](C(=O)O)[C@]4(C)CCC3[C@@]2(C)[C@@H](O)C[C@H]1O` (stereo not given in full), the red/green cell ratio (normalised) was 0.95 (inactive). The normalised cell number under setting [1] came to 1.05. This molecule displayed a normalised cell number under setting [2] of 0.99.
The like results for `C[C@H](O)CCc1ccc(C(=O)O)nc1` were, in that order, 0.97 (inactive), 1.16 and 1.13.
The like results for `COc1cc(C(=O)O)cc(OC)c1O` were, in that order, 1.08 (inactive), 1 and 1.07.
The like results for `COc1cc(CC(=O)O)c(C(C)=O)c(O)c1OC` were, in that order, 0.89 (inactive), 1.18 and 1.06.
Regarding `Cc1cn(CC(=O)O)c(=O)[nH]c1=O`, the red/green cell ratio (normalised) is 0.86 (inactive). This molecule also came in with a normalised cell number under setting [1] of 1.15. Also, the normalised cell number under setting [2] came to 0.99.
The like results for `C[C@]12CCC3c4ccc(OC(=O)c5ccccc5)cc4CCC3C1CC[C@@H]2O` (stereo not given in full) were, in that order, 1.1 (inactive), 1 and 1.1.
The like results for `Nc1nc2ncc(CNc3ccc(C(=O)NC(CCC(=O)O)C(=O)O)cc3)nc2c(=O)[nH]1` (stereo not given) were, in that order, 1.18 (inactive), 1.04 and 1.23.
The like results for `CC(CCC(=O)O)[C@H]1CCC2C3CC[C@@H]4C[C@H](O)CC[C@]4(C)C3C[C@H](O)[C@@]21C` (stereo not given in full) were, in that order, 1.05 (inactive), 0.86 and 0.91.
As for `CC(C)[C@H]1COC(=S)N1C(C)CC(=O)N1CCOC1=O` (stereo not given in full), the red/green cell ratio (normalised) is 1.02 (inactive). The normalised cell number under setting [1] was found to be 1.09. Under setting [2], the normalised cell number is 1.11.
`COc1cc(O)c2c(=O)c(OC)c(-c3ccc(OC)c(OC)c3)oc2c1`: the red/green cell ratio (normalised) is 1.03 (inactive). Besides, the normalised cell number under setting [1] came out at 0.82. Further, under setting [2], the normalised cell number stood at 0.85.
The like results for `COc1ccc(-c2cc(=O)c3c(O)c(OC)c(O[C@H]4O[C@H](CO[C@@H]5O[C@@H](C)[C@H](O)[C@@H](O)[C@H]5O)[C@@H](O)[C@H](O)[C@H]4O)cc3o2)cc1` were, in that order, 0.98 (inactive), 1.05 and 1.03.
Regarding `Nc1ccc2ccccc2c1S(=O)(=O)O`, the red/green cell ratio (normalised) is 0.94 (inactive). Under setting [1], the normalised cell number is 1.03. In addition, under setting [2], the normalised cell number was 0.97.
Regarding `COC1=CC(=O)C[C@@H](C)[C@]12Cc1c(Cl)c(OC)cc(OC)c1C2=O`, the red/green cell ratio (normalised) is 0.76 (inactive). Under setting [1], the normalised cell number came out at 1.33. Moreover, the normalised cell number under setting [2] worked out at 1.01.
The like results for `C[C@]12CCC3c4ccc(O)cc4C[C@@H](CCCCCCCCCS(=O)CCCC(F)(F)C(F)(F)F)C3C1CC[C@@H]2O` (stereo not given in full) were, in that order, 1.23 (inactive), 0.99 and 1.21.
The like results for `CC1COc2c(N)c(F)cc3c(=O)c(C(=O)O)cn1c23` (stereo not given) were, in that order, 0.95 (inactive), 1.07 and 1.01.
